Results reported in PubChem BioAssay AID1347416 (National Center for Advancing Translational Sciences (NCATS), 2020).
The whole screen tested about 4,100 compounds, of which about 1,600 (39%) were called active. Another 25% or so got no clear call; they are omitted. Calls follow the shape of the dose curve; as a rule, active = well fitted inhibition curve with a large enough effect; inconclusive = small, poorly fitted or top-dose-only effect; inactive = no such curve, though single readings can be large or run the other way. This is one part of the list.

experiment: qHTS Validation assay for Inhibitors of Plasmodium falciparum Dd2 growth in vitro; also: nearly all actives have a fitted effect of over 70% in size; conditions: P. falciparum Dd2 in RBCs, SYBR Green growth, 72 h; series mostly up to 28.7 µM
From the text: Malaria, a parasitic disease spread to humans through the bite of a Plasmodium infected Anopheles mosquito, continues to be a global health burden affecting millions of people, with an estimated 228 million cases and 405,000 deaths in 2018. Concerns about safety and limitations of current antimalarial treatments strongly emphasize the need to develop new therapeutic options. The scarce number of chemotypes and validated drug targets with efficacy against the liver stage, have hindered development of new antimalarials. To address this, a chemoprophylactic drug discovery effort was conducted through a combined phenotypic high-throughput asexual blood stage and liver stage screen, providing a robust foundation to identify liver-stage active lead chemotypes. Compounds were initially screened against Plasmodium falciparum Dd2 strain parasites using a in vitro SYBRGreen-1 based 72 hr proliferation assay to identify novel chemotypes to advance to liver stage assays. NIH/NCATS Early Translation Branch Assay Submitter (PI): Anton Simeonov Ph.D.
[…] Assay Protocol: PROTOCOL TABLE (as described by Inglese et al., 2007) SEQUENCE No. (e.g., 1, 2, 3, etc.); PARAMETER (e.g., Cells, Incubation, Reagent, etc.); VALUE; DESCRIPTION SEQUENCE, Parameter, Description 1; Reagent; 3 uL complete malaria growth medium, 1536 TC treated Black clear bottom plate 2; Controls; 23 nL positive control artesunate (300 nM final) to column 1; Neutral control DMSO to columns 2-4 3; Compound; 23 nL of compounds in dose response concentration (29 uM to 0.5 nM final) 4; Reagent; 5 uL malaria infected red blood cells (2.5% hematocrit final, 0.3% parasitemia 5; Time; 72 hours at 37C (5% O2, 5% CO2, 90% N2; 95% Rh) 6; Reagent; 2 uL lysis buffer/SYBRGreen-1, 25 sec shake immediately following dispense 7; Time; ~16 hours at 37C (5% O2, 5% CO2, 90% N2; 95% Rh) 8; Detector; EnVision (PerkinElmer) bottom read at 485/14nm excitation and 535/25 nm emission NOTES (numbers refer to sequence above): 1; Complete Malaria Growth Media: 1X RPMI-1640 w/L-glutamine, 5.5g/L Albumax II, 367 uM Hypoxanthine, 25 mM HEPES, 0.25% Sodium Bicarbonate, 35 uM Gentamicin sulfate 2; Controls were added using the Kalypsis Pintool (Wako USA) equipped with 1536 pinhead 3; Compounds were added in a 7-point, titration with a high final concentration of 29 uM by Pintool from seven inter-plate titrations of library plates and two DMSO control plates at the beginning and end (see Yasgar et al., 2008). 4; Red blood cells infected with Plasmodium falciparum Dd2 parasites were used. 6; Lysis buffer: 20 mM Tris-HCl, 10 mM EDTA, 0.16% Saponin, 1.6% Triton-X, 10X SYBR Green. REFERENCE: Inglese J, Shamu CE, Guy RK. 2007. Reporting data from high-throughput screening of small-molecule libraries. Nat Chem Biol. doi:10.1038/nchembio0807-438 Yasgar A, Shinn P, Jadhav A, Auld D, Michael S, Zheng W, Austin CP, Inglese J, Simeonov A. 2008. Compound Management for Quantitative High-Throughput Screening. J Lab Autom 13:79-89. doi:10.1016/j.jala.2007.12.004
Potency is read from the fitted curve at half-maximal effect.

SMILES	Potency
COc1ccccc1NC(=O)N1CC(=O)Nc2sc3c(c2C1c1ccccc1)CCCC3 (stereo unspecified)	15 µM (active)
Cc1cc(Nc2cccc(Cl)c2)nc(NCc2ccccc2)n1	8.41 µM (active)
CN1C[C@@H](NC(=O)COc2ccccc2)C[C@H]1c1nc(-c2ccc3c(c2)OCO3)no1	inactive
COc1ccc(-c2nc3c(c(SCc4ccc(Br)cc4)n2)Cc2c(CO)cnc(C)c2O3)cc1	0.0668 µM (active)
Cc1ccnc(NS(=O)(=O)c2ccc(NC(=O)C(C)(C)C)cc2)n1	inactive
Cc1noc(C)c1-c1cc2cc(CN(C)C)oc2c(NCCc2ccccc2)n1	13.7 µM (active)
COc1ccc(/C=N/Nc2cc(C)nc3ccccc23)cc1	2.11 µM (active)
COc1ccc(-c2cc3c(=O)n(CCNC(=O)c4c(F)cccc4Cl)ccn3n2)cc1	inactive
O=C(NCCc1nc(-c2cccnc2)no1)c1coc2c1C(=O)CCC2	inactive
Cc1ncc2n1C(=O)N(C1CCN(Cc3ccnn3C)CC1)C2	inactive
CCN1c2cc(C(=O)Nc3cccc(Cl)c3)ccc2C(=O)N2CCCCC21 (stereo unspecified)	inactive
CN(C)c1ccc(CN2CCC3(C2)C(=NC2CCCCC2)NC(=O)N3c2cccnc2)cc1 (stereo unspecified)	inactive
Cc1c(O)c(CN2CCCC2)cc2c1oc(=O)c1ccccc12	2.66 µM (active)
COc1ccc(NC(=O)c2ccc(Cl)c(S(=O)(=O)N3CCc4ccccc4C3)c2)cn1	7.5 µM (active)
CCc1noc(-c2ccn3c(CNC(=O)COc4cccc(C)c4)nnc3c2)n1	inactive
CCN(CC)CCn1c(=N)n(CC(=O)c2ccc(Br)s2)c2ccccc21	5.31 µM (active)
CC(=O)N1c2c(cc(Br)cc2S(=O)(=O)N2CCN(c3cc(C)ccc3C)CC2)CC1C (stereo unspecified)	11.9 µM (active)
O=C(Nc1ccc2c(N3CCCC3)ncnc2c1)c1cccc(Br)c1	0.668 µM (active)
Cc1cc2nn(-c3ccc(F)cc3)nc2cc1N	inactive
O=C(Nc1ccc2c(N3CCCCC3)ncnc2c1)c1ccc(F)c(F)c1	4.73 µM (active)
CC1(Cc2ccc3c(c2)OCO3)CCCN(C(=O)c2ccccc2-n2cncn2)C1 (stereo unspecified)	inactive
O=C1NC(=NC2CCCC2)C2(CCN(Cc3ccccc3)C2)N1c1cc(F)cc(F)c1 (stereo unspecified)	7.5 µM (active)
Cc1cccn2c(=O)c3cc(C(=O)NCCc4ccc(S(N)(=O)=O)cc4)n(C)c3nc12	inactive

SMILES	Potency
CCC(=O)N1CCc2cc(S(=O)(=O)CCC(=O)NCc3ccc(OC)cc3)ccc21	inactive
CCn1cc(C(=O)N2CCN(c3cccc(C)c3)C(C)C2)c(=O)c2cc(S(=O)(=O)N3CCOCC3)ccc21 (stereo unspecified)	inactive
Cc1csc2nc(COc3ccc(NC(=O)COc4ccccc4F)cc3)cc(=O)n12	inactive
CCCC(=O)N1CCn2c(nnc2[C@@H]2C[C@@H](O)CN2Cc2ccccc2)C1	inactive
Oc1cc(Cc2ccccc2)cnc1CN1CCCCC1	0.944 µM (active)
CC(C)N(Cc1nc2ccccc2[nH]1)C(C)C	inactive
N#Cc1ccc(CN2CCc3n[nH]c(=O)n3CC2)cc1	inactive
Cc1ccc(Cl)cc1N1CCN(C(=O)c2ccc3c(c2)N(Cc2ccccc2F)C(=O)c2ccccc2S3(=O)=O)CC1	5.31 µM (active)
COc1cnc(-c2ccccn2)nc1Sc1ccc(Cl)cc1	5.96 µM (active)
COc1ccc(C2=C(Nc3ccc(C)cc3)c3ccccc3C2=O)cc1	4.73 µM (active)
CCN1CCN(c2cc(C)c3cc(NC(=O)c4cc(OC)cc(OC)c4)ccc3n2)CC1	3.35 µM (active)
COCC(C)n1c(C)cc(C(=O)CSc2nnc(Nc3ccccc3F)s2)c1C (stereo unspecified)	2.99 µM (active)
Nc1cc[n+](CC(=O)c2ccc3c(c2)OCCO3)cc1	13.3 µM (active)
CCOC(=O)C1=C(c2ccccc2)N=c2s/c(=C\c3cc(OC)c(OC)c(OC)c3)c(=O)n2C1c1cccs1 (stereo unspecified)	5.96 µM (active)
CCN(CC)CCNC(=O)c1ccc(NC(=O)c2cn(-c3ccc(F)cc3)nc2-c2cccc(OC)c2)cc1	9.44 µM (active)
COc1ccccc1-c1ccc(CN2CCCC(c3nc4ccc(F)cc4c(=O)[nH]3)C2)cc1 (stereo unspecified)	8.41 µM (active)
CCN1CCN(c2cc(C)c3cc(NC(=O)/C=C/c4cccc(OC)c4OC)ccc3n2)CC1	5.96 µM (active)
Cc1nc(N2CCCC3(CN(C)C(=O)O3)C2)cc(-n2cccn2)n1 (stereo unspecified)	inactive
Oc1[nH]c2ccccc2c1N=NC(=S)N1CCOCC1	2.11 µM (active)
CN1Cc2ccc(Nc3ccccc3)nc2C(C)(C(=O)NCc2ccc3c(c2)OCO3)C1 (stereo unspecified)	13.7 µM (active)
COc1ccc(C(=O)N2CCc3ccc(C(=O)NCc4ccccn4)cc32)cc1	inactive
O=C(c1ccc2c(c1)N(Cc1ccc(Cl)cc1)C(=O)c1ccccc1S2(=O)=O)N1CCCC1	inactive
Clc1ccc(NNc2ccnc3cc(Cl)ccc23)cc1	1.5 µM (active)

SMILES	Potency
O=C1COc2ccc(-c3ccc(Cl)cc3)nc2CN1Cc1ccccc1	inactive
CCCC(O)c1nc2ccccc2n1CCCCOc1ccc(OC)cc1 (stereo unspecified)	15 µM (active)
COc1ccc(CC(=O)N[C@@H]2CN(c3ccccn3)C[C@H]2CN(C)C)cc1	inactive
COCc1cc(=O)n(CC(=O)NCc2cccc(OC)c2)c(N2CCOCC2)n1	inactive
Oc1cc(NCc2ccc(F)cc2)cc2cccnc12	4.73 µM (active)
CCO[C@H]1OC(C(=O)N2CCN(Cc3ccccc3)CC2)=C[C@@H](C2CCCCC2)[C@@H]1CCCO	inactive
CCOC(=O)C(C)/C(C)=N/NC(N)=S (stereo unspecified)	2.66 µM (active)
CC(C)(C)NC(=O)C1CCCN(C2CCN(C3Cc4ccccc4C3)CC2)C1 (stereo unspecified)	inactive
c1ccc(-c2nc(NCc3ccco3)c3ccccc3n2)nc1	5.96 µM (active)
COc1cc(Cl)c(NC2=CC(=O)C(=O)c3ccccc32)c(OC)c1	1.68 µM (active)
CCC(=O)N(C1CCOCC1)C1CCN(Cc2cccc(Cl)c2)CC1	inactive
c1ccc(-c2noc(-c3ccn4c(CN5CCSCC5)nnc4c3)n2)cc1	inactive
CN1CCN(C(=O)C2(N(C)CCc3ccccc3)Cc3ccccc3C2)CC1	2.66 µM (active)
COc1ccc(C(=O)N2CCC(n3c(C)cnc3-c3ccccc3)CC2)c(OC)c1	inactive
COCCOc1cc(=O)n2c(c1C(=O)NCc1ccc(OC)cc1)CCOCC2	inactive
O=S(=O)(Cc1ccccc1F)N1CCCC(Cn2c(C3CC3)nc3cccnc32)C1 (stereo unspecified)	inactive
O=C([C@@H]1C[C@H](Oc2ccccc2)CN1C(=O)c1cc2ccccc2[nH]1)N1CCCC1	inactive
Cc1cccc(C(=O)NC2CCN(c3cnn(C)c(=O)c3)CC2)c1	inactive
Cc1cc(NC(=O)c2cc(-c3ccco3)on2)nn1Cc1ccc(Cl)cc1	8.41 µM (active)
Cc1ccc2nc(C)cc(Nc3ccc([N+](=O)[O-])cc3)c2c1	6.68 µM (active)
Cc1cc(N2CCC(C)CC2)nc(-n2nc(C)cc2C)n1	2.99 µM (active)
Cc1ccc2nc(-c3ccc(O)c(O)c3)cn2c1	13.3 µM (active)
Cc1c(Cl)cccc1Nc1nn2c(=O)c3ccc(C(=O)NCCc4ccccc4)cc3nc2s1	7.5 µM (active)

SMILES	Potency
CN1CCOc2c(C(=O)NCc3cccnc3)cc(-c3cccc4[nH]ccc34)cc21	8.63 µM (active)
COc1ccc(C(=O)NCc2nc(-c3cccc(C)c3)no2)cc1OC	inactive
COc1cccc(N2CCN(c3nc(C(=O)NCc4cccc(C)c4)cs3)CC2)c1	inactive
CC(=O)Nc1cccc(-c2cc(C(=O)NCc3c(C)cc(C)[nH]c3=O)c3c(c2)N(C(C)C)CCO3)c1	9.44 µM (active)
CC1(C)Cc2nc3sc4c(SCC(=O)O)ncnc4c3cc2CO1	inactive
COc1ccccc1CN1CCOCC2(C1)CN([S+](=O)([O-])c1ccccc1)C2	12.2 µM (active)
Oc1ccccc1Nc1nc(NCc2ccco2)c2ccccc2n1	2.99 µM (active)
COc1cccc(CN2CCC(N3CC(OCC4CC4)C34CCCCC4)CC2)n1 (stereo unspecified)	4.22 µM (active)
CCCCn1c(=N)c(C(=O)NC2CCCCC2)cc2c(=O)n3cccc(C)c3nc21	1.5 µM (active)
Cc1ccccc1N(C(=O)c1snc(C(N)=O)c1N)C(C(=O)NCC1CCCO1)c1ccc(N(C)C)cc1 (stereo unspecified)	7.5 µM (active)
O=C(CC1CCCN(c2cnn(CC3CC3)c(=O)c2)C1)NCc1ccccc1 (stereo unspecified)	inactive
Cc1ccc(Oc2nc3c(c(=O)n(Cc4ccccc4)c(=O)n3C)n2C)cc1C	inactive
COc1ccc(OC)c(NC(=O)c2cc(-c3cc(Cl)ccc3O)n[nH]2)c1	4.73 µM (active)
COc1cncc(-c2cc(C(=O)NCc3cccnc3)c3c(c2)N(C)CCO3)c1	inactive
Cc1ccc2[nH]c(-c3ccccc3)cc(=O)c2c1	4.73 µM (active)
NCCc1cccc(CN2CCCC(COc3ccccc3F)C2)c1 (stereo unspecified)	2.66 µM (active)
CCOC(=O)c1c(C)oc2c1C(=O)c1ccccc1C2=O	0.422 µM (active)
COc1ccc(-c2cc3c(=O)n(CCNC(=O)c4ccc(OC)nc4)ccn3n2)cc1	inactive
COc1cccc(NC(=O)Nc2cccc(C(=O)O)c2)c1	inactive
O=C(NCc1ccncc1)[C@@H]1C[C@@H](c2ccc(F)cc2)N(Cc2ccccc2)C1	inactive
Cc1ccc(-c2nc3n(n2)C(c2ccccc2Cl)C=C(c2ccc(Cl)cc2)N3)cc1 (stereo unspecified)	9.44 µM (active)
Fc1ccc(F)c(Nc2c3c(nc4ccc(Cl)cc24)CCC3)c1	inactive
